PubChem BioAssay (NCATS)
Results filed as inconclusive are left out. Activity calls are given as the source filed them. The call rests on the fitted dose curve; in most records, active means well fitted curve in the direction sought with a large enough effect; inconclusive means small, poorly fitted or top-dose-only effect, or another doubt; inactive means no such curve, though single readings can be large; an effect the other way counts as inactive or inconclusive.

Columns and labels:
[1] = system: Zika virus NS2B-NS3 protease; test: Primary screen GU AMC qHTS for Zika virus inhibitors (AID 1347154); further: nearly all actives have a fitted effect of over 70% in size
Summary of the method: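 Unlinked Zika NS2B hydrophilic domain–NS3 protease complex at 25 nM in 10 mM Tris-HCl pH 8.0, 0.01% Tween 20, with an AMC peptide substrate. Fluorescence change (340/450 nm) over 15 min at room temperature, normalized to controls, fitted to 4-parameter Hill.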

[2] = biological target: Calcium and integrin-binding protein 1 (Homo sapiens) (UniProt Q99828); test: Primary qHTS for Identification of Calcium Integrin Binding Protein 1 (CIB1) Competitor (AID 1508620)
Summary of the method: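 Fluorescence polarization competition: GST-tagged CIB1 (1 uM final) preincubated with compound 15 min at room temperature, then FITC-labelled alphaIIb peptide (100 nM final) added. After 15 min at room temperature, polarization read at Ex 480/Em 540.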

[3] = NCATS anti-infectives library activity on HEK293 viability as a counter-qHTS vs the C. elegans viability qHTS (AID 1745854);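 further: HEK293 cells exposed to compounds for 24 hr before the viability read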
Summary of the method: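 HEK293 cells (1,500/well) exposed 24 hr at 37C to 1:5 titrations, up to 41.7 uM final; counter-screen to a C. elegans viability qHTS. Viability by CellTiter-Glo luminescence after 10 min at room temperature; digitonin as control.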

[4] = biological target: Glutathione peroxidase 1 (Homo sapiens) (UniProt P07203); test: Primary qHTS Assay for Inhibitors of Recombinant Selenoprotein Glutathione Peroxidase 1 (GPX1) (AID 1845191); further: nearly all actives have a fitted effect of over 65% in size
Summary of the method: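 GR-coupled assay: compounds preincubated 30 min at room temperature with GPX1, then reaction started with CHP; final 10 nM GPX1, 1 mM GSH, 0.5 mM CHP, 0.5 mM NADPH, 100 nM GR, 0.01% BSA, pH 7.5 Tris buffer. NADPH fluorescence (340/450 nm) read at 0 and 15 min.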

[5] = biological target: Phospholipid hydroperoxide glutathione peroxidase GPX4 (Homo sapiens) (UniProt P36969); test: Primary qHTS Assay for Inhibitors of Recombinant Selenoprotein Glutathione Peroxidase 4 (GPX4) (AID 1845192); details: outcome: dose series up to 50 µM unless noted; further: nearly all actives have a fitted effect of over 65% in size
Summary of the method: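 GR-coupled assay: recombinant GPX4 preincubated 30 min with compound at room temperature; final 200 nM GPX4, 1 mM GSH, 0.5 mM cumene hydroperoxide, 0.5 mM NADPH, 100 nM GR, 0.01% BSA, pH 7.5 Tris. NADPH fluorescence (340/450 nm) read at 0 and 15 min.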

Measured: Potency

Sequence of Calcium and integrin-binding protein 1 (Homo sapiens) (Q99828 whole entry, looked up): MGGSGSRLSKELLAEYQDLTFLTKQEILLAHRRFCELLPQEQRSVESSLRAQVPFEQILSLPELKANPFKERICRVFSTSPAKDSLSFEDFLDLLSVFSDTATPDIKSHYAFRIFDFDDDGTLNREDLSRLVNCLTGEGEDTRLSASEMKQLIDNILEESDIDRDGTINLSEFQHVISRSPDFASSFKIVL
Sequence of Glutathione peroxidase 1 (Homo sapiens) (P07203 whole entry, looked up): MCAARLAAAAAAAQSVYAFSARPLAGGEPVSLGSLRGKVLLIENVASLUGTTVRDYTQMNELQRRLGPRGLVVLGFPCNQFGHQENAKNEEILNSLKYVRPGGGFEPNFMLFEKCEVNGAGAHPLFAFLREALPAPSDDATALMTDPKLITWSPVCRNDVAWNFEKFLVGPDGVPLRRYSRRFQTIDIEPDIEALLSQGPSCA
Sequence of Phospholipid hydroperoxide glutathione peroxidase GPX4 (Homo sapiens) (P36969 whole entry, looked up): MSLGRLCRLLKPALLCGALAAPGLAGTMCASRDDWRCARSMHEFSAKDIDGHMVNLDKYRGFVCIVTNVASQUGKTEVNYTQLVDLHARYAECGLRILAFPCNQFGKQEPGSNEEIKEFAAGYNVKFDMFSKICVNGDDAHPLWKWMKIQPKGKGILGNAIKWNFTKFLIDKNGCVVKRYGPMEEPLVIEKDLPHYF

CN(C)/C(N)=N/C(=N)N
inactive: [1] | [2] | [3] | [4] | [5] inactive [setting not given]
